Data: the supplement of paper PMC7411054
Counter-ions that a name gives are not always drawn.

How the values were obtained:
Settings in all cases: treatment time: 24 h
A549-ACTB-RAB5A [1] = test: lowest phenotypically active concentration; higher = less potent
In short: (§1)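 Four wells per concentration (0.3, 1, 3 or 9 µM) were treated for 24 h in each of fifteen gene-edited reporter lines from A549, HepG2 and WPMY1 cells, then imaged live. After normalising live-cell features to solvent control wells, deviation was defined as ≥3 of 4 wells lying past the 95th percentile of control Euclidean distances. Reproducibility was defined as a median replicate Pearson correlation above the 95th percentile of non-replicates. Both had to hold for phenotypic activity.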

WPMY1-CANX-COX4 [2] = test: as above
In short: as §1

WPMY1-GM130-SQSTM1 [3] = test: as above
In short: as §1

A549-ACTB-RAB5A [4] = test: phenotypically active (imaging signature differs from DMSO and reproducible) at any of 0.3-9 uM (binary (1 = active, 0 = inactive)); higher = active
In short: as §1

A549-CANX-COX4 = test: as above
In short: as §1

A549-GM130-SQSTM1 [5] = test: as above
In short: as §1

A549-TP53BP1-CLTA = test: as above
In short: as §1

A549-TUBA1B-RELA [6] = test: as above
In short: as §1

HepG2-ACTB-RAB5A = test: as above
In short: as §1

HepG2-CANX-COX4 = test: as above
In short: as §1

HepG2-GM130-SQSTM1 = test: as above
In short: as §1

HepG2-TP53BP1-CLTA = test: as above
In short: as §1

HepG2-TUBA1B-RELA = test: as above
In short: as §1

WPMY1-ACTB-RAB5A = test: as above
In short: as §1

WPMY1-CANX-COX4 [7] = test: as above
In short: as §1

WPMY1-GM130-SQSTM1 [8] = test: as above
In short: as §1

WPMY1-TP53BP1-CLTA = test: as above
In short: as §1

WPMY1-TUBA1B-RELA = test: as above
In short: as §1

A549-GM130-SQSTM1 [9] = test: lowest phenotypically active concentration; higher = less potent
In short: as §1

A549-TUBA1B-RELA [10] = test: as above
In short: as §1

Structure (SMILES) | lowest phenotypically active concentration (A549-ACTB-RAB5A [1]) [µM] | lowest phenotypically active concentration (WPMY1-CANX-COX4 [2]) [µM] | lowest phenotypically active concentration (WPMY1-GM130-SQSTM1 [3]) [µM] | phenotypically active (A549-ACTB-RAB5A [4]) | phenotypically active (A549-CANX-COX4) | phenotypically active (A549-GM130-SQSTM1 [5]) | phenotypically active (A549-TP53BP1-CLTA) | phenotypically active (A549-TUBA1B-RELA [6]) | phenotypically active (HepG2-ACTB-RAB5A) | phenotypically active (HepG2-CANX-COX4) | phenotypically active (HepG2-GM130-SQSTM1) | phenotypically active (HepG2-TP53BP1-CLTA) | phenotypically active (HepG2-TUBA1B-RELA) | phenotypically active (WPMY1-ACTB-RAB5A) | phenotypically active (WPMY1-CANX-COX4 [7]) | phenotypically active (WPMY1-GM130-SQSTM1 [8]) | phenotypically active (WPMY1-TP53BP1-CLTA) | phenotypically active (WPMY1-TUBA1B-RELA) | lowest phenotypically active concentration (A549-GM130-SQSTM1 [9]) [µM] | lowest phenotypically active concentration (A549-TUBA1B-RELA [10]) [µM]
COc1cc(C)c(/C=C/C(C)=C/C=C/C(C)=C/C(=O)O)c(C)c1C [acitretin] | 9 | 9 | 9 | 1 (active) | 0 (inactive) | 0 (inactive) | 0 (inactive) | 0 (inactive) | 0 (inactive) | 0 (inactive) | 0 (inactive) | 0 (inactive) | 0 (inactive) | 0 (inactive) | 1 (active) | 1 (active) | 0 (inactive) | 0 (inactive) | – | –
CC(C)(C(=O)c1cccnc1)c1cccnc1 [metyrapone] | – | – | – | 0 (inactive) | 0 (inactive) | 1 (active) | 0 (inactive) | 0 (inactive) | 0 (inactive) | 0 (inactive) | 0 (inactive) | 0 (inactive) | 0 (inactive) | 0 (inactive) | 0 (inactive) | 0 (inactive) | 0 (inactive) | 0 (inactive) | 9 | –
CC[C@H](Nc1ncnc2[nH]cnc12)c1nc2cccc(F)c2c(=O)n1-c1ccccc1 [idelalisib] | 9 | – | – | 1 (active) | 0 (inactive) | 0 (inactive) | 0 (inactive) | 0 (inactive) | 0 (inactive) | 0 (inactive) | 0 (inactive) | 0 (inactive) | 0 (inactive) | 1 (active) | 0 (inactive) | 0 (inactive) | 0 (inactive) | 0 (inactive) | – | –
Cc1nc2sccn2c(=O)c1CCN1CCC(=C(c2ccc(F)cc2)c2ccc(F)cc2)CC1 [Ritanserin] | 9 | – | 9 | 1 (active) | 0 (inactive) | 0 (inactive) | 0 (inactive) | 0 (inactive) | 0 (inactive) | 0 (inactive) | 1 (active) | 0 (inactive) | 1 (active) | 0 (inactive) | 0 (inactive) | 1 (active) | 0 (inactive) | 0 (inactive) | – | –
CC(C)(C)c1cc(/C=C(\C#N)C(N)=S)cc(C(C)(C)C)c1O | – | – | 9 | 0 (inactive) | 1 (active) | 1 (active) | 1 (active) | 0 (inactive) | 1 (active) | 1 (active) | 1 (active) | 1 (active) | 1 (active) | 0 (inactive) | 0 (inactive) | 1 (active) | 1 (active) | 0 (inactive) | 3 | –
Nc1ncnc2c1nc(Br)n2[C@@H]1O[C@@H]2COP(=O)(O)O[C@H]2[C@H]1O [8-Bromo-cAMP, sodium salt] | 9 | 9 | – | 1 (active) | 0 (inactive) | 0 (inactive) | 0 (inactive) | 0 (inactive) | 0 (inactive) | 0 (inactive) | 0 (inactive) | 0 (inactive) | 0 (inactive) | 0 (inactive) | 1 (active) | 0 (inactive) | 0 (inactive) | 0 (inactive) | – | –
CC(C)(C)c1ccc(S(=O)(=O)/C=C/C#N)cc1 | 9 | 9 | 9 | 1 (active) | 0 (inactive) | 0 (inactive) | 0 (inactive) | 0 (inactive) | 0 (inactive) | 0 (inactive) | 1 (active) | 0 (inactive) | 1 (active) | 0 (inactive) | 1 (active) | 1 (active) | 1 (active) | 0 (inactive) | – | –
COC(=O)C1=CO[C@@H](C)[C@H]2CN3CCc4c([nH]c5ccccc45)[C@@H]3C[C@H]12 [Ajmalicine hydrochloride] | – | 9 | 3 | 0 (inactive) | 1 (active) | 0 (inactive) | 0 (inactive) | 0 (inactive) | 1 (active) | 1 (active) | 0 (inactive) | 1 (active) | 0 (inactive) | 0 (inactive) | 1 (active) | 1 (active) | 0 (inactive) | 0 (inactive) | – | –
Cc1cccc(C)c1OCC(C)N (stereo not drawn) [mexiletine] | – | – | ≤ 0.3 | 0 (inactive) | 1 (active) | 0 (inactive) | 1 (active) | 0 (inactive) | 1 (active) | 0 (inactive) | 0 (inactive) | 0 (inactive) | 0 (inactive) | 0 (inactive) | 0 (inactive) | 1 (active) | 0 (inactive) | 0 (inactive) | – | –
O=S(=O)(c1ccccc1)N(CC(F)(F)F)c1ccc(C(O)(C(F)(F)F)C(F)(F)F)cc1 | – | – | – | 0 (inactive) | 0 (inactive) | 1 (active) | 0 (inactive) | 0 (inactive) | 0 (inactive) | 0 (inactive) | 0 (inactive) | 0 (inactive) | 0 (inactive) | 0 (inactive) | 0 (inactive) | 0 (inactive) | 0 (inactive) | 0 (inactive) | 9 | –
CCOC(=O)C1=C[C@]2(CC)CCCN3CCc4c(n1c1ccccc41)[C@@H]32 [Vinpocetine] | 9 | – | 9 | 1 (active) | 0 (inactive) | 0 (inactive) | 0 (inactive) | 0 (inactive) | 1 (active) | 0 (inactive) | 0 (inactive) | 0 (inactive) | 0 (inactive) | 0 (inactive) | 0 (inactive) | 1 (active) | 0 (inactive) | 0 (inactive) | – | –
C=C1CC[C@H](O)C/C1=C\C=C1\CCC[C@]2(C)[C@@H]([C@H](C)/C=C/[C@H](C)C(C)C)CC[C@@H]12 [Calciferol] | – | – | – | 0 (inactive) | 0 (inactive) | 1 (active) | 0 (inactive) | 0 (inactive) | 0 (inactive) | 0 (inactive) | 0 (inactive) | 0 (inactive) | 0 (inactive) | 0 (inactive) | 0 (inactive) | 0 (inactive) | 0 (inactive) | 0 (inactive) | 9 | –
Cc1cc2sc(NC(=O)Cc3ccccc3)nc2cc1Cl | – | – | – | 0 (inactive) | 0 (inactive) | 1 (active) | 0 (inactive) | 1 (active) | 0 (inactive) | 0 (inactive) | 0 (inactive) | 0 (inactive) | 0 (inactive) | 0 (inactive) | 0 (inactive) | 0 (inactive) | 0 (inactive) | 0 (inactive) | 3 | 9
Cc1cccc(CN2CCN(C(c3ccccc3)c3ccc(Cl)cc3)CC2)c1 (stereo not drawn) [Meclizine dihydrochloride] | 9 | – | – | 1 (active) | 0 (inactive) | 0 (inactive) | 0 (inactive) | 0 (inactive) | 0 (inactive) | 0 (inactive) | 0 (inactive) | 0 (inactive) | 1 (active) | 0 (inactive) | 0 (inactive) | 0 (inactive) | 0 (inactive) | 0 (inactive) | – | –
CCCOc1ccn2c(C(C)=O)cc(-c3ccccc3S(C)(=O)=O)c2c1 | – | – | – | 0 (inactive) | 0 (inactive) | 1 (active) | 0 (inactive) | 0 (inactive) | 0 (inactive) | 0 (inactive) | 0 (inactive) | 0 (inactive) | 0 (inactive) | 0 (inactive) | 0 (inactive) | 0 (inactive) | 0 (inactive) | 0 (inactive) | 9 | –
C[C@@H]1CCN(C(=O)CC#N)C[C@@H]1N(C)c1ncnc2[nH]ccc12 | 9 | – | – | 1 (active) | 0 (inactive) | 0 (inactive) | 0 (inactive) | 0 (inactive) | 0 (inactive) | 1 (active) | 1 (active) | 1 (active) | 0 (inactive) | 0 (inactive) | 0 (inactive) | 0 (inactive) | 0 (inactive) | 0 (inactive) | – | –
N=C1NC(=O)/C(=C\c2ccc(O)cc2)S1 [Mirin] | 9 | – | – | 1 (active) | 0 (inactive) | 0 (inactive) | 0 (inactive) | 0 (inactive) | 0 (inactive) | 0 (inactive) | 0 (inactive) | 0 (inactive) | 0 (inactive) | 1 (active) | 0 (inactive) | 0 (inactive) | 0 (inactive) | 0 (inactive) | – | –
Cc1cc(C(C)Nc2ccccc2)c2nc(N3CCOCC3)cc(=O)n2c1 (stereo not drawn) | 9 | 9 | 9 | 1 (active) | 0 (inactive) | 0 (inactive) | 0 (inactive) | 0 (inactive) | 1 (active) | 0 (inactive) | 0 (inactive) | 0 (inactive) | 0 (inactive) | 0 (inactive) | 1 (active) | 1 (active) | 0 (inactive) | 0 (inactive) | – | –
Cc1cccc(-c2n[nH]cc2-c2ccc(F)c(-c3cnn(CCO)c3)c2)n1 | 9 | 9 | 9 | 1 (active) | 0 (inactive) | 0 (inactive) | 0 (inactive) | 0 (inactive) | 0 (inactive) | 1 (active) | 0 (inactive) | 1 (active) | 0 (inactive) | 1 (active) | 1 (active) | 1 (active) | 1 (active) | 1 (active) | – | –
CC(=O)N1CCN(c2ccc(OC[C@H]3CO[C@](Cn4ccnc4)(c4ccc(Cl)cc4Cl)O3)cc2)CC1 [Ketoconazole] | 9 | – | 9 | 1 (active) | 0 (inactive) | 0 (inactive) | 0 (inactive) | 0 (inactive) | 0 (inactive) | 0 (inactive) | 0 (inactive) | 0 (inactive) | 0 (inactive) | 0 (inactive) | 0 (inactive) | 1 (active) | 0 (inactive) | 0 (inactive) | – | –
O=c1c(-c2ccc(O)cc2)coc2cc(O)cc(O)c12 [Genistein] | – | 9 | – | 0 (inactive) | 0 (inactive) | 1 (active) | 1 (active) | 1 (active) | 0 (inactive) | 0 (inactive) | 0 (inactive) | 0 (inactive) | 0 (inactive) | 1 (active) | 1 (active) | 0 (inactive) | 1 (active) | 1 (active) | 9 | 9
N=C(N)NC(=N)NCCc1ccccc1 [phenformin] | – | – | – | 0 (inactive) | 1 (active) | 1 (active) | 0 (inactive) | 0 (inactive) | 0 (inactive) | 0 (inactive) | 0 (inactive) | 0 (inactive) | 0 (inactive) | 0 (inactive) | 0 (inactive) | 0 (inactive) | 0 (inactive) | 0 (inactive) | 9 | –
O=c1cc(N2CCOCC2)oc2c(-c3ccccc3)cccc12 | – | 9 | ≤ 0.3 | 0 (inactive) | 0 (inactive) | 1 (active) | 1 (active) | 1 (active) | 1 (active) | 0 (inactive) | 1 (active) | 1 (active) | 1 (active) | 1 (active) | 1 (active) | 1 (active) | 1 (active) | 0 (inactive) | 9 | 9
